We go through 49 compounds from PubChem BioAssay (NCATS).

Several values for one entry are separate records, joined by “and”; a condition that tells them apart may be missing. Equal entries are not always repeated. Records with an inconclusive call do not appear. A number with no mark means an inactive call. Activity calls are given as the source filed them. Calls come from the whole dose curve.

The target in assay [1] is Bile acid receptor (Homo sapiens) (UniProt Q96RI1). The assay is described as follows: qHTS assay for small molecule agonists of farnesoid X receptor signaling (AID 588527).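 Note: series mostly up to about 77 µM; 0% = vehicle basal and 100% = reference agonist.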 The conditions noted are these: HEK293T FXR-UAS-bla, beta-lactamase ratio, 16 h; activation: active compounds read high. The method in brief:
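FXR-UAS-bla HEK293T, 10% dialyzed FBS; cpds up to 92 uM titration, 16 h 37 C; CCF4 dye 2 h RT; fluorescence. Normalized to chenodeoxycholic acid 100 uM (100%) and DMSO (0%); Hill fit gives EC50, efficacy.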

For assay [2], the target named is Peroxisome proliferator-activated receptor delta (Homo sapiens) (UniProt Q03181). The assay is described as follows: qHTS assay for small molecule agonists of peroxisome proliferator-activated receptor delta signaling (AID 588534).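 Note: 0% = DMSO basal wells and 100% = positive control agonist at 10 µM.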 The method in brief:
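Agonist-mode beta-lactamase reporter readout (CCF4 dye, 2 h at RT) after 18 h at 37 °C exposure to a titration; Hill-equation fitting gave EC50 and maximal response.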
Background: In qHTS, concentration-response curves come from the screen itself.

Bile acid receptor (Homo sapiens), sequence (Q96RI1 whole entry, looked up): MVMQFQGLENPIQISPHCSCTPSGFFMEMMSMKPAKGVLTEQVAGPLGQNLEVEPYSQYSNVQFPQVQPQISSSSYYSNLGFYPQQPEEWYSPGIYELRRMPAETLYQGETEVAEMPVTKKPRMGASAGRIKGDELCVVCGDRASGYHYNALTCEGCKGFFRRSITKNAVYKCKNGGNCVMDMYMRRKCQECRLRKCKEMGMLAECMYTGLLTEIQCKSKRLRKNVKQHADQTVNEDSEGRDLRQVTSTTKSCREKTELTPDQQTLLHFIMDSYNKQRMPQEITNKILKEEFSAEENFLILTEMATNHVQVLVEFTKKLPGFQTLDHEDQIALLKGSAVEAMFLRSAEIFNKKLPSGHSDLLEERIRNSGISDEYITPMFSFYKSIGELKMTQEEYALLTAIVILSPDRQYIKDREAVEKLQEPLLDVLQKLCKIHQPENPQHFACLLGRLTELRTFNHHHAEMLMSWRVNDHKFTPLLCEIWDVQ
Peroxisome proliferator-activated receptor delta (Homo sapiens), sequence (Q03181 whole entry, looked up): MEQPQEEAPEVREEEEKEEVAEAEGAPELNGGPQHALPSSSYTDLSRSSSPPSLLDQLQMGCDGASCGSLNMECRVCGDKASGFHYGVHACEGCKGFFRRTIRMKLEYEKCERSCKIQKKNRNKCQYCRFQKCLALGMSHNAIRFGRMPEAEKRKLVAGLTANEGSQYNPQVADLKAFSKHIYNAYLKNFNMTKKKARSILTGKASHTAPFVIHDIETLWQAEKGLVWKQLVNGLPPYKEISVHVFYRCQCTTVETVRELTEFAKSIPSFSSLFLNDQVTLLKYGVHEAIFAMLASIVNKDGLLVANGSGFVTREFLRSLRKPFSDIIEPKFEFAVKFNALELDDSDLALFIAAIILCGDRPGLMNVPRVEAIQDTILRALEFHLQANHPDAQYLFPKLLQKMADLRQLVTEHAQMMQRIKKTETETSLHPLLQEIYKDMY

On to `Cc1ccc(C(=O)c2ccccc2)cc1`, for which the activation in assay [1] is -0.352%. In assay [2], the call was inactive.
`COC(=O)CCCCC(=O)OC`: in assay [1], the activation was -2.8% and 3.47% and -2.74%. Moreover, the outcome in assay [2] was inactive.
`CCCCCCc1ccc(-c2ccc(C#N)cc2)cc1`: the activation in assay [1] is -1.9%. Also, the compound was classed as inactive in assay [2].
On the same counts, the results for `CCCCCCCCCCCC[N+](C)(C)[O-]` are 8.79% and “inactive”.
Take `CC(O)CC(C)O` (stereo not drawn): the activation in assay [1] was -1.48%. For the same compound, in assay [2], the compound was classed as inactive.
Taken in the same sequence, the figures for `CCCCN(CCO)CCCC` were -4.1% and “inactive”.
`CCO[Si](CCCN)(OCC)OCC`: the activation in assay [1] is -1.61% and 1.5%. The result in assay [2] was inactive.
In the case of `CC(=O)OC(C)C`, in assay [1], the activation was -1.76%. The compound was classed as inactive in assay [2].
On the same counts, the results for `CC1=C(/C=C/C(C)=C/C=C/C(C)=C/C=O)C(C)(C)CCC1` are 23.6% and “inactive”.
On the same counts, the results for `N#CCc1ccccc1[N+](=O)[O-]` are -1.36% and “inactive”.
Taken in the same sequence, the figures for `Cc1cccc2ccccc12` were -0.539% and “inactive”.
Consider `OCC(CO)(CBr)CBr`, for which, in assay [1], the activation was -0.248%. Also, in assay [2], the call was inactive.
On the same counts, the results for `C=C(C)C(=O)OCCCCCCCCCC` are -1.22% and “inactive”.
As for `C[Si]1(C)O[Si](C)(C)O[Si](C)(C)O[Si](C)(C)O1`, the activation in assay [1] is -3.3%. In addition, the result in assay [2] was inactive.
On the same counts, the results for `C=CCCCCCCC=C` are -0.711% and “inactive”.
On the same counts, the results for `c1ccc(Oc2ccccc2)cc1` are -0.867% and “inactive”.
On the same counts, the results for `CCCCC(CC)CNCC(CC)CCCC` (stereo not drawn) are -2.36% and “inactive”.
Turning to `CCCCC(CC)COC(=O)c1ccc(C(=O)OCC(CC)CCCC)cc1` (stereo not drawn), the activation in assay [1] was 2.72%. Also, the compound was called inactive in assay [2].
As for `O=C(O)CCSSCCC(=O)O`, the activation in assay [1] is -1.56%. The compound was classed as inactive in assay [2].
`O=S(=O)(O)c1ccc(N=Nc2cc(S(=O)(=O)O)c3ccccc3c2O)c2ccccc12`: the activation in assay [1] was 2.06%. Further, the result in assay [2] was inactive.
`O=C=Nc1ccc(Cc2ccc(N=C=O)cc2)cc1`: the activation in assay [1] was 3.57% and 0.965%. Moreover, in assay [2], the call was inactive.
`CCCCOCC(C)OCC(C)O` (stereo not drawn): in assay [1], the activation was 5.12%. Also, the compound was classed as inactive in assay [2].
On the same counts, the results for `O=C=NCCCCCCN=C=O` are 0.566% and “inactive”.
With `Cc1ccc(Cl)cc1`, in assay [1], the activation was -1.75%. Also, in assay [2], the compound was called inactive.
Taken in the same sequence, the figures for `O=C(O)CN(CCO)CCN(CC(=O)O)CC(=O)O` were -2.73% and “inactive”.
Take `CC(=O)CC(=O)Nc1ccc(C)cc1C`: the activation in assay [1] is 0.192%. The call in assay [2] was inactive.
`Cc1ccc(C(=O)O)cc1`: the activation in assay [1] was -1.14%. Besides, the compound was classed as inactive in assay [2].
Turning to `CCCCCCCN`, in assay [1], the activation is -2.09%. Further, the compound was classed as inactive in assay [2].
On the same counts, the results for `CC(=O)N(CCN(C(C)=O)C(C)=O)C(C)=O` are 1.43% and “inactive”.
Take `Cc1ccccc1Br`: the activation in assay [1] was -2.02%. Also, the compound was classed as inactive in assay [2].
Turning to `Cc1ccc(N=Nc2c(O)ccc3ccccc23)c([N+](=O)[O-])c1`, in assay [1], the activation was -0.458%. In addition, the call in assay [2] was inactive.
In the case of `CS/C(=N\O)C(=O)N(C)C`, the activation in assay [1] was -1.99%. For the same compound, in assay [2], the compound was classed as inactive.
Taken in the same sequence, the figures for `O=[N+]([O-])c1ccc(CCO)cc1` were -0.12% and “inactive”.
For `Nc1cnn([C@@H]2O[C@H](CO)[C@@H](O)[C@H]2O)c(=O)n1`, the activation in assay [1] is -2.94%. The compound was classed as inactive in assay [2].
Taken in the same sequence, the figures for `CCCCCCCCCCCCO` were -2.63% and “inactive”.
Consider `CCC(=O)C1C(=O)CC(C(=O)O)CC1=O` (stereo not drawn), for which the activation in assay [1] is -1.69%. For the same compound, the result in assay [2] was inactive.
Taken in the same sequence, the figures for `CC(C)=CCl` were -3.14% and “inactive”.
Taken in the same sequence, the figures for `NC(=O)/N=N/C(N)=O` were -1.16% and “inactive”.
On to `O=[N+]([O-])c1cccc(Cl)c1Cl`, for which the activation in assay [1] is -2.65% and -2.56%. Also, the result in assay [2] was inactive.
`CCNc1ccccc1`: in assay [1], the activation is -3.11%. The outcome in assay [2] was inactive.
Take `CCc1c(C(=O)O)c(=O)cnn1-c1ccc(Cl)cc1`: the activation in assay [1] was 1.28%. Besides, the compound was classed as inactive in assay [2].
On the same counts, the results for `Nc1c(Cl)cc(Cl)cc1Cl` are 0.611% and “inactive”.
On the same counts, the results for `C1COC1` are -2.57% and “inactive”.
For the compound `C=CC(=O)OCCCC`, the activation in assay [1] is -3.45%. Besides, the call in assay [2] was inactive.
On the same counts, the results for `NNS(=O)(=O)c1ccc(Oc2ccc(S(=O)(=O)NN)cc2)cc1` are -0.0085% and “inactive”.
Regarding `CCc1cccc(C)c1N(C(=O)CS(=O)(=O)O)[C@@H](C)COC`, in assay [1], the activation was 1.55%. For the same compound, in assay [2], the result was inactive.
On the same counts, the results for `CC1COCc2cc3c(cc21)C(C)(C)C(C)C3(C)C` (stereo not drawn) are 0.585% and “inactive”.
Taken in the same sequence, the figures for `Nc1nc(-c2ccccc2)cs1` were 2.42% and “inactive”.
Consider `Cc1cc(C(C)(C)CC(C)(C)C)ccc1OCCOCC[N+](C)(C)Cc1ccccc1`, for which the activation in assay [1] is -0.746%. The outcome in assay [2] was inactive.
